This is a sample that favours compounds with a hit; in the whole collection about 4.7% have one here.
PfHsp90 yeast 2: inhibits growth of yeast expressing Plasmodium falciparum Hsp90; S. cerevisiae expressing PfHsp90, BacTiter-Glo ATP, 48 h; yeast lacking PDR1 and PDR3 efflux regulators; inhibition, % at 9.4 µM; hit rate 0.32% among 310,000; AID 504621;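 active means every replicate shows inhibition above about 80%, whatever the replicate mean, limit read from the data; inconclusive means mean inhibition reaches the set limit but some replicate falls short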;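 further: 0% = DMSO neutral controls and 100% = 20 µM radicicol positive controls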
Calb FLC: C. albicans growth modulation with fluconazole | C. albicans CaCi-2 (fluconazole-resistant clinical isolate) + fluconazole, Alamar Blue growth, 48 h | growth inhibition, % (test concentration not listed) | hit rate 0.57% among 300,000;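 active means growth inhibition above about 58% in most replicates, limit read from the data, passing the limit was not always enough; inconclusive means exactly half the replicates above a set limit; inactive means most replicates below a set limit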;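 further: all wells also contain fluconazole at 8 µg/ml as a sub-toxic cotreatment; 0% = median of DMSO wells and 100% = median of geldanamycin control wells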
TIM10 inh: growth inhibitors of TIM10 yeast strain. inhibition, % at 10 µM. S. cerevisiae TIM10 strain growth, BacTiter-Glo luminescence, 24 h. hit rate 1.4% among 330,000;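 active means inhibition of 40% or more at the single tested concentration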;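 further: wild-type TIM10 isogenic control strain grown at permissive 25 °C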
SKKanGAS inh: SKKanGAS growth inhibition | S. pyogenes SKKanGAS, kanamycin growth, BacTiter-Glo, 6 h | inhibition, % at 7.5 µM | hit rate 1.3% among 300,000 | AID 1662;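 active means mean replicate score, as percent of positive control median, at least 50; inconclusive means mean below 50 but one replicate at or above 50; inactive means mean and every replicate below 50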;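 further: strain carries kanamycin resistance gene driven by streptokinase promoter and grows in 40 µg/ml kanamycin; loss of luminescence reflects streptokinase promoter inhibition or plain growth inhibition; 0% = median of DMSO wells and 100% = positive control at its reference dose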
tim10-1 inh: tim10-1 yeast growth inhibition; S. cerevisiae tim10-1 ts strain growth, BacTiter-Glo, 24 h; inhibition, % at 20 µM; hit rate 2.2% among 330,000;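 active means inhibition of at least 40%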;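 further: mutant grown at 25 °C; 0% = DMSO wells with yeast and 100% = wells holding no yeast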
tim23-1 inh: tim23-1 yeast growth inhibition | S. cerevisiae tim23-1 growth, BacTiter-Glo luminescence, 24 h | inhibition, % at 20 µM | hit rate 1.3% among 330,000 | AID 463212;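 active means growth inhibition of the mutant yeast at or above 50%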;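 further: temperature-sensitive mutant grown at 25 °C; plate controls were DMSO-treated mutant yeast for no effect and medium wells lacking yeast for full effect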
tim10-1 confirm: confirmation of tim10-1 mutant yeast growth inhibitors | shares compounds with tim10-1 inh | S. cerevisiae tim10-1 ts strain growth, BacTiter-Glo, 24 h | inhibition, % at 20 µM | hit rate 56% among 7,400 | AID 463213;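 active means inhibition of yeast growth at or above a set limit in either of two repeat tests at 20 µM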;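 further: tim10-1 mutant grown at permissive 25 °C to find synthetic lethal compounds; 0% = DMSO yeast wells and 100% = medium wells without yeast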
TIM10 conf: confirmation of TIM10 yeast growth inhibitors; shares compounds with TIM10 inh; S. cerevisiae tim10 strain growth, BacTiter-Glo luminescence, 24 h; inhibition, % at 10 µM; hit rate 63% among 4,600;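 active means inhibition of yeast growth at or above a set limit in either of two replicates at 10 µM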;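 further: this counterscreen used the strain with wild-type TIM10; 0% = yeast with DMSO and 100% = medium wells lacking yeast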
* hit, by the source's call; ? = inconclusive; / = no result given; ! = a repeat was not active.

SMILES | PfHsp90 yeast 2 | Calb FLC | TIM10 inh | SKKanGAS inh | tim10-1 inh | tim23-1 inh | tim10-1 confirm | TIM10 conf
COc1ccc2cc3cc(C(=O)NCCN4CCN(Cc5ccccc5)CC4)oc3nc2c1 | -9.1 | 12.6 | 75.4* | 3.3 | 56.6* | 39.0 | 57.5* | -20.6
Cc1ccc(Sc2nc(-c3ccccc3)nnc2C(F)(F)F)cc1 | 9.3 | -6.2 | 41.5* | 20.0 | 40.0* | 28.0 | 38.2* | 2.9
COc1ccc(-n2c(=O)c3c4c(sc3n3c(=S)[nH]nc23)CCCC4)cc1 | -28.3 | 92.8* | 48.2* | 17.8 | 40.0 | 30.1 | 37.3* | 18.4
O=S(=O)(c1cccc(-c2nc3ccccc3s2)c1)N1CCCC1 | 18.8 | 11.0 | 44.0* | -6.5 | 48.4* | 46.8 | 34.4* | 41.8*
CCOc1ccc(CN2CCN(S(=O)(=O)c3ccc(NC(C)=O)cc3)CC2)cc1 | -14.9 | -1.7 | 12.0 | -0.6 | 8.3 | 12.9 | / | /
CC(C)n1c(-c2ccc(C(C)(C)C)cc2)n[nH]c1=S | -38.0 | 9.8 | 43.5* | 6.8 | 42.6* | 46.9 | 35.0* | 46.4*
Cc1ccc(-c2cc3c(N=O)c4ccccc4c-3n[nH]2)cc1 | -31.3 | 17.0 | 44.2* | 31.8 | 43.0* | 38.3 | 10.0 | 28.6*
N#C/C(=C\c1cc(Cl)ccc1O)C(=O)NC1CCCCC1 | -8.1 | -2.9 | 22.3 | 9.1 | 27.0 | 30.6 | / | /
COCCn1c(SCC(=O)NC2CC2)nc2ccccc21 | 4.5 | / | -0.3 | / | 5.1 | 7.3 | / | /
Clc1ccc(-n2nnnc2CN2CCOCC2)cc1Cl | -0.6 | -1.4 | -13.7 | -4.6 | 20.2 | 5.2 | / | /
CSc1ccc(CN2CCC(n3nccc3NC(=O)C3CCOC3)CC2)cc1 (stereo not given) | -21.7 | 0.6 | -5.8 | 15.4 | -20.4 | -6.6 | / | /
Cc1oc(-c2cccs2)nc1CN1CCN(CCC(C)C)C(CCO)C1 (stereo not given) | -6.1 | 0.5 | -0.4 | -1.3 | 13.3 | 4.1 | / | /
CCCCc1ccc(NC(=O)CSc2nc(=O)n3cc(C)ccc3n2)cc1 | -12.1 | -3.0 | 12.2 | 3.4 | 12.7 | 12.4 | / | /
COC(=O)COc1ccc(-c2ccc(F)cc2)cc1C=O | 10.8 | -19.2 | 74.2* | -4.9 | 61.9* | 39.2 | 65.3* | 80.2*
Cc1ccc(S(=O)(=O)NC(=O)c2ccc(F)cc2)c(C)c1 | -22.6 | 1.9 | -5.1 | -1.3 | -1.6 | 7.6 | / | /
CCOC(=O)c1ccc(N2C(=O)CC(N3CCCC(C)C3)C2=O)cc1 (stereo not given) | / | -16.5 | 46.4* | 1.7 | 65.6* | 27.7 | 66.2* | 46.6*
CC1CCN(c2ccccc2NC(=S)NC(=O)c2cccs2)CC1 | -10.5 | 39.9 | 48.2* | 87.4* | 48.9* | 40.8 | 33.9* | 37.6*
O=[N+]([O-])c1ccccc1-c1cc(-c2cc(Cl)ccc2O)n[nH]1 | 58.4 | 36.2 | / | 13.4 | / | / | / | /
Cc1cc(SCC(=O)N/N=C/c2ccc(O)c(O)c2)nc2ccccc12 | -3.9 | -12.3 | -10.4 | -0.6 | -2.4 | 11.5 | / | /
CC12CCC(C(=O)Nc3nc4ccc(Br)cc4s3)(OC1=O)C2(C)C (stereo not given) | -2.4 | ? | 47.8* | 5.7 | 50.5* | 28.2 | 42.2* | 31.8*
O=C(Nc1ccnn1C1CCN(C(=O)c2cccc(Cl)c2)CC1)C1CCOC1 (stereo not given) | 6.1 | 0.3 | -1.1 | -4.1 | 0.0 | -14.2 | / | /
Cc1cc2c3c(c1)C1(SCC(=O)N1c1ccc(F)cc1)C(=O)N3C(C)(C)CC2C (stereo not given) | 7.3 | 4.1 | 42.3* | 5.6 | 47.9* | 45.0 | 39.7* | 40.9*
Cc1ccc(S(=O)(=O)N2CCOCC2)cc1C(=O)N1CCC(Cc2ccccc2)CC1 | -73.9 | 2.7 | 4.7 | 2.1 | 3.7 | 15.0 | / | /
CC(Sc1nc(NCc2ccccc2)nc(N(C)C)n1)C(=O)Nc1ccccc1 (stereo not given) | -18.9 | ? | 29.7 | 9.0 | 34.4 | 36.1 | / | /
COc1cc(C(=O)/C=C/c2cccnc2)c([N+](=O)[O-])cc1OC | -12.8 | 11.5 | 41.2* | 8.8 | 42.0* | 37.6 | 39.0* | 32.8*
SMILES | PfHsp90 yeast 2 | Calb FLC | TIM10 inh | SKKanGAS inh | tim10-1 inh | tim23-1 inh | tim10-1 confirm | TIM10 conf
c1ccc(Oc2nc(-c3ccccn3)nc3ccccc23)cc1 | / | 10.4 | 50.2* | 109.1* | 43.4* | 47.2 | 23.3 | 19.5
O=[N+]([O-])c1ccc(-c2nc(-c3cccs3)c(-c3cccs3)[nH]2)cc1 | -5.8 | 1.2 | 68.8* | ? | 64.5* | 15.0 | 52.0* | 60.8*
CCCOc1ccc(C2=CSC3=NCCN23)cc1[N+](=O)[O-] | 5.1 | -7.2 | 5.6 | 2.1 | -79.1 | -34.9 | / | /
CC(CN1C(C)CCCC1C)OC(=O)c1ccc(F)cc1 (stereo not given) | 10.8 | -6.8 | 3.7 | 0.6 | -18.0 | 1.2 | / | /
FC(F)(F)c1cnc(Oc2cccc3ccccc23)c(Cl)c1 | 7.9 | 20.9 | 5.8 | -3.0 | 15.5 | 16.6 | / | /
O=C(N/N=C/c1ccc(F)cc1)c1ccccc1 | 4.6 | -3.1 | -10.7 | ? | -16.6 | -7.2 | / | /
CC(C)Nc1nnc(Sc2ccc(Cl)cc2[N+](=O)[O-])s1 | 43.9 | 5.8 | 69.1* | -5.3 | 79.4* | 47.7 | 72.2* | 7.8
COc1cccc(C2=CC(=O)CC(C)(C)C2)c1OC | -1.2 | / | 4.8 | / | 11.6 | 21.1 | / | /
COc1cc2c(cc1OC)C(COc1ccc(F)cc1)NCC2 (stereo not given) | 3.7 | 3.4 | 44.8* | -9.8 | 43.2* | 32.8 | 36.0* | 41.7*
COc1ccc(N2CCN(C(=O)c3ccc4nc(N5CCCCC5)sc4c3)CC2)cc1 | -4.6 | 9.9 | 40.1* | 2.6 | 43.5* | 37.5 | 33.9* | 33.1*
COc1ccc(CCN2CC(C(=O)NCCc3ccccc3C)CCC2=O)cc1 (stereo not given) | -1.6 | -16.4 | 4.1 | -10.8 | 24.8 | 18.4 | / | /
Cc1ccc(O)c(-c2cc(-c3ccccc3C)[nH]n2)c1 | -47.8 | 5.9 | 66.2* | 41.7 | 51.9* | -9.0 | 18.5 | -0.9
COc1ccc(CN2C(=O)c3cccc4cccc2c34)cc1F | 2.4 | -5.2 | -11.8 | -1.3 | -3.4 | 21.1 | / | /
Cc1ccc(-c2nnc(NCc3ccccc3)c3ccccc23)cc1 | 18.0 | -2.4 | 29.5 | 13.0 | 21.6 | 24.9 | / | /
S=C(N/N=C/c1ccco1)NC1CC2CCC1C2 (stereo not given) | -9.6 | 5.9 | 42.2* | 3.9 | 50.6* | 48.9 | 35.8* | 51.4*
COc1ccc(/C=C2\CCC(C3CCCC3)C2=O)cc1 (stereo not given) | 19.9 | -4.6 | 0.7 | 3.2 | 10.1 | 8.0 | / | /
Oc1ccc(Cl)cc1-c1cc(-c2ccccc2Cl)[nH]n1 | 3.5 | -7.7 | 41.1* | 2.7 | 49.1* | 36.9 | 36.1* | 36.9*

Source: PubChem (several laboratories)
